Data reported in the supplement of paper PMC6897291.

System: U-2932
Experiment: growth inhibition by drug alone (1 - RLU/untreated control) (fraction); higher = stronger inhibition
Settings: 177Lu-lilotomab satetraxetan 0 ug/ml
Protocol: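 U-2932 ABC-DLBCL cells were pretreated or not for 18 h with 1 ug/ml 177Lu-lilotomab satetraxetan (600 MBq/mg), washed and seeded (3000 cells/well) on 384-well plates pre-printed with the Selleck Cambridge Cancer Compound library. Viability was read by RealTime-Glo luminescence on days 3-6 after seeding. Effect = 1 - RLU/mean RLU of the 48 untreated no-drug control wells per plate; Bliss score = (M-E)/(1-Fa), with E the expected Bliss-additive effect.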

Structure (SMILES) | growth inhibition by drug alone (10 nM, time (day): 3) | growth inhibition by drug alone (10 nM, time (day): 4) | growth inhibition by drug alone (10 nM, time (day): 5) | growth inhibition by drug alone (10 nM, time (day): 6) | growth inhibition by drug alone (1000 nM, time (day): 3) | growth inhibition by drug alone (1000 nM, time (day): 4) | growth inhibition by drug alone (1000 nM, time (day): 5) | growth inhibition by drug alone (1000 nM, time (day): 6)
COc1ccc(-c2ccc3c(N4CCOC[C@@H]4C)nc(N4CCOC[C@@H]4C)nc3n2)cc1CO | 0.165 | 0.142 | 0.0822 | 0.157 | 0.896 | 0.892 | 0.897 | 0.909
CCn1c(-c2nonc2N)nc2cnc(Oc3cccc(NC(=O)c4ccc(OCCN5CCOCC5)cc4)c3)cc21 | -0.134 | -0.155 | -0.145 | -0.41 | 0.0463 | 0.0519 | 0.129 | 0.357
c1ccc(-c2nn3c(c2-c2ccnc4cc(OCCN5CCOCC5)ccc24)CCC3)nc1 | 0.0304 | 0.0254 | 0.0259 | -0.126 | 0.0168 | -0.0245 | -0.0928 | -0.157
CC1(C)CCC(c2ccc(Cl)cc2)=C(CN2CCN(c3ccc(C(=O)NS(=O)(=O)c4ccc(N[C@H](CCN5CCOCC5)CSc5ccccc5)c(S(=O)(=O)C(F)(F)F)c4)cc3)CC2)C1 [ABT-263 (Navitoclax)] | -0.00418 | -0.0018 | -0.0135 | 0.024 | 0.0839 | 0.635 | 0.85 | 0.894
C=CC(=O)Nc1cccc(Oc2nc(Nc3ccc(N4CCN(C)CC4)cc3OC)ncc2Cl)c1 | -0.0921 | -0.0614 | -0.0383 | 0.12 | 0.122 | 0.0694 | 0.0278 | 0.0218
